Experimental data taken from PMC4336329 (PLoS ONE, 2015).
Screen size: about 310,000 compounds; about 14,000 (4.5%) showed an effect of 50% or more. The effect is printed as a negative number. The full list was thinned out, with strong results kept by preference.

Molecular target: human ether-à-go-go-related gene (hERG) potassium channel (human, UniProt Q12809)
Assay: primary screen, population patch clamp on CHO cells stably expressing hERG; higher = less effect of the substance
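Further: peak tail current of the secondary pulse compared with the same well before compound.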

Chain of human ether-à-go-go-related gene (hERG) potassium channel (Q12809 whole entry, looked up): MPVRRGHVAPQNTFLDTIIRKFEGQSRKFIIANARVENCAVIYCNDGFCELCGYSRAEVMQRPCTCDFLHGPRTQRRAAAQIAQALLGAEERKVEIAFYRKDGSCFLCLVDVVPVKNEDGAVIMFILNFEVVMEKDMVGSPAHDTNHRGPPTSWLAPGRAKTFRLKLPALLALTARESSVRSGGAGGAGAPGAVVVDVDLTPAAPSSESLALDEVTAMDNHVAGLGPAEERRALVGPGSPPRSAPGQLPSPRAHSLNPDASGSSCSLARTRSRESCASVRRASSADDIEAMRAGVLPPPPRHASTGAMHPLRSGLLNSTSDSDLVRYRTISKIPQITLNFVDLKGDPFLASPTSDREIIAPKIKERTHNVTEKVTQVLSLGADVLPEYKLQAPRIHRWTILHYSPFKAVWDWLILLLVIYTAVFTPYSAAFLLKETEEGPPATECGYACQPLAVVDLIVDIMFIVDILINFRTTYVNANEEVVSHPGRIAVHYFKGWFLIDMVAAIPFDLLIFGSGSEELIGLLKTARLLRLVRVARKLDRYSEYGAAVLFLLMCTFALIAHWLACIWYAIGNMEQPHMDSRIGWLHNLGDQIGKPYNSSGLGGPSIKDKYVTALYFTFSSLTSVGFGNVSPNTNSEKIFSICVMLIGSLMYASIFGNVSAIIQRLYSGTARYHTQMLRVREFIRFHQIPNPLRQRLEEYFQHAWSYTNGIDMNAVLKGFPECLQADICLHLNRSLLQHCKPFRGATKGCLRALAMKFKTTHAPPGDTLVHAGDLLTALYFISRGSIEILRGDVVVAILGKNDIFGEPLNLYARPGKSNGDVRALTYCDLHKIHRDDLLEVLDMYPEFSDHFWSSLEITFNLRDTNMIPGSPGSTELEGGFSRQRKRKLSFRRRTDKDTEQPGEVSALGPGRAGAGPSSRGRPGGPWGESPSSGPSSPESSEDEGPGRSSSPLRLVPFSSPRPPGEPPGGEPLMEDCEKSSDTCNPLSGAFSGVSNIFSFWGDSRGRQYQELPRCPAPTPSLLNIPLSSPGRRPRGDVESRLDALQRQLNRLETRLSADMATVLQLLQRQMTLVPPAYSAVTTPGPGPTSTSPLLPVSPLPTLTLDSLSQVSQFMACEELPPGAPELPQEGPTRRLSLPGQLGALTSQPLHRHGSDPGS

SMILES | hERG current change (%, negative = inhibition) at 10uM [%]
CC(C)c1ccc(NC(=O)CSc2nc(=O)n(CCCN3CCOCC3)c3c2CCCC3)cc1 | -39.7
O=C1C(=O)N(CCCN2CCOCC2)C(c2ccc(F)cc2)/C1=C(/O)c1ccccc1 (centres unmarked) | 23
CC1CCCCN1CCNC(=O)c1ccc2c(=O)n(CCc3ccccc3)c(=O)[nH]c2c1 (centres unmarked) | -38.7
Cc1cccc(N2CCN(C3=NC(=O)C(Cc4ccccc4)S3)CC2)c1 (centres unmarked) | -30.7
CC(C)Nc1ccc(Cl)cc1[N+](=O)[O-] | 14.3
CCN1C(=O)C(=Cc2c(C)n(CC(=O)NCC3CCCO3)c3ccccc23)C(=O)N(CC)C1=S (centres unmarked) | 27.5
CCC(C)NC(=O)CSC1=Nc2ccccc2C2=NC(c3ccccc3)C(=O)N12 (centres unmarked) | -55.3
CCCN(CC(=O)Nc1ccccc1C)C(=O)C1CCN(c2ncnc3sc(C)c(C)c23)CC1 | -76.2
CCc1ccc(N2CC(C(=O)OCC(=O)Nc3ccc(C(C)=O)cc3)CC2=O)cc1 (centres unmarked) | -19.1
COc1ccc(CCn2c(O)c(C=Nc3ccc(NC(C)=O)cc3)c(=O)[nH]c2=O)cc1OC | 27.6
CCOC(=O)CCCCC(=O)c1[nH]c(=O)[nH]c1C[n+]1ccccc1.[Cl-] | 26.4
CSCC[C@H](NC(=O)NCc1cccs1)C(=O)O | -10.4
CC(C)OCC(O)CN1CCNCC1.Cl (centres unmarked) | 11.6
O=C1CC2(CCN(C(=O)c3cccc(Cl)c3)CC2)Oc2ccccc21 | -78.5
CCN1CCN(C2CCCCC2NS(=O)(=O)c2ccccc2)CC1 (centres unmarked) | 11.7
CCOC(=O)CSc1nc(N)nc(C)c1Cl | 13.4
CC(C)N(CCn1c(SCC(=O)Nc2cccnc2Cl)nc2ccccc2c1=O)C(C)C | -69.7
CCOC(=O)c1c(NC(=O)C2=C(C)NC(=S)NC2c2ccc(CC)cc2)sc(C)c1C (centres unmarked) | 7.47
Cc1ccccc1-c1nc(CN2CCC(C(=O)N3CCN(c4ccccn4)CC3)CC2)c(C)o1 | -62
CC(C)(C)C1CCC(OCC(O)CN2CCN(c3ccccc3)CC2)CC1.Cl (centres unmarked) | 1.42
COCCCNC(=O)c1cc(Sc2nnc(C)s2)nc2ccccc12 | 2.3
O=C1CN(C(=O)c2cc3ccccc3oc2=O)C(c2ccc(F)cc2)c2cc(F)ccc2N1 (centres unmarked) | -32.1

SMILES | hERG current change (%, negative = inhibition) at 10uM [%]
CCn1c(=O)c2c3c(sc2n2cnnc12)CCC3 | 20
COc1cccc(CNC23CC4CC(CC(C4)C2)C3)c1OCc1ccccc1.Cl | -50
CC(=O)N1Cc2ccccc2CC1C(=O)O (centres unmarked) | -7.43
Cn1c(N2CCCC2)nc2c1c(=O)n(Cc1cccc(F)c1)c(=O)n2C | -19.6
COc1cc(C)c(-c2nc(CN3C[C@@H]4C[C@@H](C3)c3cccc(=O)n3C4)c(C)o2)cc1C | -57.6
Cc1ccc(C(CNS(=O)(=O)c2ccc(F)cc2C)N2CCN(C)CC2)cc1 (centres unmarked) | -57
Cl.c1ccc2c(CN3CCCCCC3)c[nH]c2c1 | -18.1
CC(C)CN(C(=O)COC(=O)c1cnccn1)c1c(N)n(Cc2ccccc2)c(=O)[nH]c1=O | 16.4
Cc1ccc2c(c1)sc1nc(=O)n(-c3ccc(Cl)cc3)c(=O)n12 | 6.6
CCOc1ccc(NC(=O)c2nc(SCC)ncc2Cl)cc1 | 15
O=C1C(Oc2ccc(Cl)cc2)C(c2ccc3c(c2)OCO3)N1CC1CCCO1 (centres unmarked) | -28.3
COC(=O)c1cc(C(=O)NNC(=O)c2ccc3c(c2)OCO3)cc([N+](=O)[O-])c1 | -7.98
CCOC(=O)c1cccc(NC(=O)CCc2nnc3ccc(N4CCCCC4)nn23)c1 | 7.86
O=C(Nc1ccnn1C1CCN(Cc2ccc(C#CCCO)cc2)CC1)c1cccc(F)c1 | -77.3
C/C(=N\Nc1nc2ccccc2[nH]1)c1ccc(C)o1 | -17.7
CN1CCN(c2ccc([N+](=O)[O-])c(Sc3nc4ccccc4[nH]3)c2)CC1 | -19.7
Cc1c(C(=O)N2CCN(c3ccccc3)CC2)sc2ncnc(N3CCC(C)CC3)c12 | -29.9
O=C(Nc1ccc(O)cc1C(=O)O)c1ccc2c(c1)C(=O)N(Cc1ccco1)C2=O | -16.8
O=C(CCc1nc2ccccc2c(=O)[nH]1)N1CCN(S(=O)(=O)c2ccc(F)cc2)CC1 | -27.6
Cc1nc2sccn2c(=O)c1S(=O)(=O)NCc1ccccc1 | -2.53
Cc1cc(C)cc(C(=O)N2CCN(Cc3ccc4c(c3)OCO4)CC2)c1 | -20.1
O=C(Nc1ccccn1)C1CCN(S(=O)(=O)c2ccc3c(c2)OCCO3)CC1 | -11.5
